Experimental data as given in PubChem BioAssay AID493001 (Johns Hopkins Ion Channel Center, 2010).
The campaign covered roughly 1,900 compounds. About 430 (23%) were called active.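 Rule for the calls: active = duplicate-averaged calcium rise in uninduced cells above buffer wells' mean plus 5 SD; inactive = the rest.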 The entries come from a sample that favours actives as a whole.

test: direct calcium signal without carbachol stimulation – cell-based, HEK293 M3R, non-induced, no carbachol, second counter-screen, artefact control for RGS4 inhibitor project, confirmation (AID 493001); conditions: Fluo-4 calcium, at 10 µM; stronger effect = higher value

Row | Structure (SMILES) | calcium response (agonist-mode artifact)
1 | O=C1NC(=O)N(Cc2ccco2)C(=O)/C1=C\c1ccc(-c2ccc(F)cc2)o1 | 152% (active)
2 | O=C(N/N=C/c1c(O)n(Cc2ccccc2)c(=O)[nH]c1=O)c1ccccc1 | inactive
3 | CCN1C(=O)C(=Cc2c(C)n(CC(=O)NCC3CCCO3)c3ccccc23)C(=O)N(CC)C1=S (centres undefined) | 13.5% (active)
4 | Cc1ccc2c(c1)=C/C(=C\c1c(O)[nH]c(=O)[nH]c1=O)C(=O)N=2 | inactive
